# The supplement of paper PMC6555819
# System: PXR:RXRa (NR concentration 270 nM, RXRa partner concentration 90 nM)
# Assay: PBM binding z-score (relative to random genomic background probes); higher = stronger binding; sequences stand for … in GC…GCGATTGACAGCGTAGAATGAAGG
# Method in brief: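 Each nuclear receptor dimer, without ligand, was incubated for 1 h on custom Agilent 4×180K protein-binding microarrays. Binding was detected with antibodies against each partner (one per run), and scanned fluorescence was regression-normalized. The binding z-scores are referenced to random human genomic background probes.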
row,Sequence,PBM binding z-score
1,TAGCCTAGGTCATGGGCCAGTAGACCACGCGAAC,1.5
2,ATCGAAAGGTCGAGGTGATTATAGAGAAAGGGAA,2.51
3,CTCGAAAGGTCGGTAGAGGTGAGTATACGGATAA,2.69
4,CCTAGTAGGCCAGGGTCACTCAAGCATTTCGCTT,2.55
5,CCTTACGGGTCACTCCAGGCTATAGCATCGGAGT,3.3
6,CGAACTAGGTCAAGGTCAGTGAATCTCCGCACGC,3.45
7,AGAACGAGGGCACGCTGAGTTCATAGCAGAGTAG,5.94
8,GCCACTGGGGCATCAGCAGGTTACCATAACTTAA,-0.0612
9,ACTAGTTGGTCAGCTGAGATCACACACAATTCGG,0.0807
10,ATTTACGGGTCAACGAGGTTATAGCACGCGTATA,5.6
11,TAGCCTAGGTCATTGGGCAAGTATAGTACGCATC,1.64
12,TCTCGGAGTACACGAAGGTCAGAGCTTTCCAGAG,2.01
13,AGAACGAGGGCACGGTGAGTTGATAGCAGAGTAG,1.76
14,TCAAGCAGGCCAGAGGGTCACTCAAGAGGTACGG,1.65
15,CAAACTAGGTCACAGAGGCCAAAGTCCGTGCGTA,3.51
16,CGTCAAAGTACAACTAAGGTAACGTAAAGCACGC,0.34
17,TCTTGTAGATCAAGCAGGTTAAGAAAGCCTGAGT,0.519
18,TCATATAGGTAATACAGGTAAAAGTCGGCATCTA,0.705
19,AATACAGGGTCACTAGGCCAGAATAGGTACGAAT,3.16
20,CGAACTAGGTCATTGACAGGAGAGTGAATAGTAA,1.04

row,Sequence,PBM binding z-score
1,ATATGTAGGTTGTCGGGTCATTCAGTTTGCGCAT,3.63
2,TAGCCTGGGTCATGGGCCAGTATACCACGCGAAC,1.73
3,CGTCCAAGGTCAAGGGTCAGTGAAGAGATGACGG,5.97
4,ATCGAAAGATCGACGAGGTGAGTATACACCGTTT,-0.123
5,TCTTGTAGATCAAGCAGGTTAAGATAGCCTGAGT,0.406
6,GCTACTAGTTGAAAGGGCAACCGAATGATTCTCG,0.637
7,TCCGACAGGTGAAGGTAACTCAGGTACGCAGTCG,0.293
8,ATGTGTAGGTTAGCTGGGGTCATTCAGACTAGGC,6.41
9,TATACAGGGTCAATGGCCAGAGTACGAATGTCGA,3.23
10,CGTCAAAGTTCAATGTAACGTAACAGAAAGCAGC,4.03
11,ATATGTAGGTTACATCCGGGTCGTTCAGGCTATG,1.64
12,CCCTACGGGTCACTGACAGGTTATAGCATTTGGA,3.54
13,AGTCAAAGTTCATCTAGGTAACGCAAGATATGCT,5.12
14,CGTCCAAGATCAATGCTAGGTCAGTGAAAGCATT,0.204
15,TAGCCTAGGTCATTCAGGAGCCAGTATAGAAAGC,1.43
16,CCTGCTAGGTCAATGTTCAGCTAAAGCAGCTCGC,0.795
17,TCCAGTAGGTTAGGGGCATTCAGAATGGCGTCGA,0.69
18,TCGCGGAGGACACGAAGGTCAGAGCTTTCCAGAG,1.83
19,CGAAGTAGGTCATCCAGGACAGTGAATACATTGA,2.56
